# Shown are actives, neighbours in structure and some others; about 4.2% of the full set was active somewhere.
# E coli RNAP: Escherichia coli RNA polymerase inhibition; P0A8V2; E. coli RNA polymerase, fluorescence transcription assay; inhibition, %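 (tested at 10 µM)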; 62,000 tested, 0.2% active; AID 559; in the data active means inhibition above about 20%;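 further: 0% = enzyme without compound and 100% = no enzyme blank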
# Cav32 inh: blocks human Cav3.2 T-type calcium channel | O95180 | Cav3.2-expressing cells, Fluo-4 calcium fluorescence FDSS; hits give low values | B-score at 10 µM | 100,000 tested, 4% active;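 active means single-dose well whose peak fluorescence ratio is a statistical outlier from its plate by either plate-standardised score or position-corrected B-score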
# Pyk2 oligo antag: blocks oligomerization of human Pyk2 in cells; AID 1347419; Q293 cells, Pyk2 FERM NanoBiT luminescence; hits give low values; z-score (the deposit names both 25 µM and 10 µM); 99,000 tested, 0.83% active;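 active means Z-score of -3 or lower, scaled per plate to the spread of control and sample wells; inactive means z-score above -3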;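 further: negative z-score means lost luminescence so less FERM oligomerization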
# CD11b adhes inh: inhibitors of human CD11b/CD18 binding to fibrinogen. K562 CD11b/CD18 adhesion to fibrinogen, ATPlite luminescence; Mn2+ added to activate the integrin. inhibition, % at 10 µM. 93,000 tested, 0.54% active;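 active means primary inhibition of 50% or more at 10 µM, then 40% or more on retest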
# Mac1 fbg enh: increases human CD11b/CD18 adhesion to fibrinogen. P05107+P11215. K562 CD11b/CD18 adhesion to fibrinogen, ATPlite luminescence. activation, % at 10 µM. 93,000 tested, 0.07% active;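 active means 10 µM primary screen giving 50% or more activity, confirmed by 40% or more on retest at that dose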
# Numbers without * were called inactive; . = no result given.
SMILES,E coli RNAP,Cav32 inh,Pyk2 oligo antag,CD11b adhes inh,Mac1 fbg enh
CCCOc1ccc2ccccc2c1/C=N/n1c(C)nnc1-n1nc(C)cc1C,8,-3.3*,-0.36,18,-4
O=C(CN(Cc1ccccc1F)C(=O)Cn1nnc(-c2cccs2)n1)NC1CCCCC1,.,-6.3*,0.1,-36,-3
O=C(/C=C/c1ccccc1)NCCSCc1ccccc1Cl,.,-5.7*,0.92,-20,4
CCn1c2ccccc2c2cc(NS(=O)(=O)c3ccccc3C)ccc21,.,.,-0.54,.,.
Cc1cccc2c1NC(=O)C2(c1ccc(O)cc1)c1ccc(O)cc1,.,-5.1*,-0.07,.,.
O=S(=O)(c1ccccc1)n1nc(-c2ccccc2)nc1NCc1ccco1,8,-4.5*,0.14,1,0
CC1=NNC(=O)C1CCC(=O)N/N=C/C(Br)=C/c1ccccc1 (configuration not stated),.,.,.,-19,0
O=C(Nc1c2c(nn1-c1ccc(F)cc1)CSC2)c1ccc(S(=O)(=O)N2CCOCC2)cc1,6,-5.6*,0.6,-41,1
CC1CCC(NC(=O)c2ccc3nc[nH]c3c2)CC1 (configuration not stated),.,-0.23,0.04,10,-1
Cc1ccc(CSCCNC(=O)c2ccc(Cl)c(S(=O)(=O)N3CCOCC3)c2)cc1,.,-7.4*,0.01,34,3
Cc1ccc(Nc2nnc(SCC(=O)Nc3ccc(S(=O)(=O)N4CCOCC4)cc3)s2)cc1,.,-2.8,-2.7,52*,-2
Cn1c(/N=C/c2cc(Cl)ccc2O)nc2ccccc21,6,-4.8*,.,11,3
O=C(COc1ccccc1Cl)N1CCN(c2ccc([N+](=O)[O-])c(N3CCOCC3)c2)CC1,.,-0.58,-1.4,8,5
O=C(Cn1nc(C(F)(F)F)c2c1CCC2)NCc1ccc(Cl)cc1,.,-4.5*,-0.74,.,.
COc1ccccc1NC(=O)CSC(N)=O,.,-2.8,-0.43,10,-3
CCCCC(=O)Nc1sc2c(c1C(=O)OCC)CCC(C=O)=C2Cl,.,-0.021,-3*,-1,-5
O=C(c1ccc(C(=O)N2CCCCCC2)cc1)N1CCCCCC1,.,0.51,-0.19,.,.
CC(C)OC(=O)CCCNc1ccc([N+](=O)[O-])cc1[N+](=O)[O-],.,.,0.23,3,1
COc1cc(-c2c(C#N)c(=O)[nH]c3c2c(C)nn3-c2ccccc2)ccc1O,11,1.6,-3.3*,5,2
CCOC(=O)c1sc(=S)n(CC)c1N,.,0.48,-0.15,-24,-4
Cc1cc(Nc2ccc(F)cc2)n2nc(C)nc2n1,22*,0.63,.,-7,0
O=C(Nc1ccc(Cl)c(C(F)(F)F)c1)c1ccco1,-2,-5.8*,-1.1,17,-3
Cc1nc(-c2ccccc2)sc1-c1nc(-c2cccs2)ncc1S(=O)(=O)c1ccccc1,.,-4.8*,.,-2,-1
CC(C)(C)n1nnnc1CN1CCN(C(c2ccccc2)c2ccccc2)CC1,.,-5.4*,-1.1,.,.
Cc1ccc(S(=O)(=O)NNC(=O)C(O)(c2ccccc2C)c2ccccc2C)cc1,.,.,-1.1,.,.
SMILES,E coli RNAP,Cav32 inh,Pyk2 oligo antag,CD11b adhes inh,Mac1 fbg enh
O=C(CCC(=O)N1CCN(S(=O)(=O)c2ccc(Cl)cc2)CC1)NC1CCCc2ccccc21 (configuration not stated),.,-5.2*,0.31,.,.
COc1ccc(/C=c2/sc3n(c2=O)C(c2ccccc2OC)C2=C(N=3)c3ccccc3CC2)cc1O (configuration not stated),.,-0.24,-1.7,-14,169*
CCN(C(=O)CN(C)Cc1cccc(Cl)c1Cl)c1c(N)n(Cc2ccccc2)c(=O)[nH]c1=O,.,.,.,-4,6
O=[N+]([O-])c1ccc(CSc2nnc(SCc3ccc(Cl)cc3)s2)cc1,.,.,.,13,0
c1ccc(N2CCN(c3c4c(nc5ncnn35)CCC4)CC2)cc1,0,0.25,0.87,-12,-2
CCCn1c(C)nc2c(c1=O)c1nc3ccccc3nc1n2CCC1=CCCCC1,1,-1.2,0.57,0,62*
NS(=O)(=O)c1ccc(CCNC(=S)Nc2ccccc2)cc1,.,.,.,.,4
Brc1ccccc1OCCOCCOc1cccc2cccnc12,.,-4.7*,-0.3,.,.
O=C(Nc1nnc(SCc2ccc(F)cc2)s1)C1Cc2ccccc2CN1C(=O)c1ccco1 (configuration not stated),.,-5.7*,-0.43,.,.
Cc1ccc(S(=O)(=O)Nc2ccc(Cl)cc2C(=O)c2ccc(F)cc2)cc1,.,.,.,104,-12
O=C(Nc1cc2c(oc1=O)CCCC2=O)c1ccc(Cl)cc1,.,0.16,0.63,7,6
CC(=O)Nc1ccccc1Nc1cc(C#N)c(C#N)cc1[N+](=O)[O-],.,1.4,-0.12,.,.
O=C(COC(=O)c1ccc(CSc2ccc(Cl)cc2)cc1)Nc1ccccc1,.,.,.,-7,-6
CCCCc1nc(NCCNC(=O)c2ccco2)c(C#N)c2c1CSC(C)(C)C2,4,-5.8*,.,8,0
CC(C)Cn1c(SCC(=O)NC(=O)NC2CCCC2)nc2ccccc21,6,-2.3,-3.4*,2,-2
S=C(NCCc1ccccc1)Nc1ccc(Cl)cc1Cl,.,-5.1*,-1.4,20,-1
Cc1nn(-c2ccccc2)c(C)c1/C=N/n1c(-c2ccc(C(C)(C)C)cc2)n[nH]c1=S,.,-1.2,-3.9*,.,.
O=C(O)CCNC(=O)c1ccc(Br)o1,1,-0.28,-0.69,4,0
N=C(CC1CC(=O)NC(=O)C1)C1=C(O)CCCC1=O,.,.,.,2,8
Cc1cccc(NC(=O)C2(c3cccs3)CCOCC2)n1,.,.,.,6,-3
CCc1ccc(O)c(N=Cc2ccccc2O)c1,27*,0.012,0.01,1,-7
Cc1ccc2cc(C)c3nnc(SCC(=O)Nc4nc5c(s4)CCCC5)n3c2c1C,.,-5.3*,-1.7,.,.
CN(C1CCCCC1)S(=O)(=O)c1ccc(C(=O)N2CCN(c3nc4ccccc4s3)CC2)cc1,.,.,.,34,10
COc1ccc(CCNc2oc(COc3ccccc3F)nc2C#N)cc1OC,2,-5.1*,0.04,-9,0

# High-throughput results from PubChem BioAssay.
